Measured values: PubChem BioAssay AID652029 (The Scripps Research Institute Molecular Screening Center, 2013)
The list shows a part of the results. Calls of active or inactive are those of the source.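 How the source made its calls: active means inhibition of LYPLA2 enzyme probe labeling above about 50% (limit read from the data); inactive means inhibition below that limit.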

Molecular target: Acyl-protein thioesterase 2 (Homo sapiens) (UniProt O95372)
Assay: blockade of human LYPLA2 probe labeling – gel-based competitive ABPP, fluorescence, assay provider, late-stage follow-up (AID 652029);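 further: loss of FP-Rh probe labeling of the LYPLA2 gel band measured as band density; 0% = DMSO only control band and 100% = blank gel background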
Settings: rhLYPLA2 in mouse brain proteome, gel ABPP FP-Rh; at 20 µM; hits give high values

Sequence of Acyl-protein thioesterase 2 (Homo sapiens) (O95372 whole entry, looked up): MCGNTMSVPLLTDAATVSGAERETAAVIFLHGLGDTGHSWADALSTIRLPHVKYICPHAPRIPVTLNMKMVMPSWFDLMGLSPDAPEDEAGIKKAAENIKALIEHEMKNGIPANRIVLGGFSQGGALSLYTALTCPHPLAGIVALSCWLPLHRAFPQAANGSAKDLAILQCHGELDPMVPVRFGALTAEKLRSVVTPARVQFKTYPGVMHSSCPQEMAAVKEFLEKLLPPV

| SMILES | inhibition |
| --- | --- |
| CC(=O)c1ccc(N2CCN(C(=O)C3CCN(S(=O)(=O)c4ccc5c(c4)CC(C)N5C(=O)C4CC4)CC3)CC2)cc1 (stereo not given) | 70% (active) |
| CCC(=O)c1ccc(OCC(O)CN2CCN(c3cccc(C(F)(F)F)c3)CC2)cc1 (stereo not given) | 18% (inactive) |
| O=C(CCCN1C(=O)c2cccc3cccc(c23)C1=O)N1CCN(Cc2ccc3c(c2)OCO3)CC1 | 25% (inactive) |
| COc1ccc(N2CCN(C(=O)c3ccc(N4CCCCS4(=O)=O)cc3)CC2)cc1 | 49% (inactive) |
| O=C1C2CCCN2C(=O)N1CCCCN1CCN(c2cccc(C(F)(F)F)c2)CC1 (stereo not given) | 44% (inactive) |
